Results taken from PubChem BioAssay.
Calls of active or inactive are those of the source. Unless noted, the rule behind the calls is not given here.

Tests used:
[1] = test system: Wnt5a (protein binding on small-molecule microarray); experiment: small molecules binding Wnt5a protein – biophysical, small-molecule microarray, 635/667 nm fluorescence, primary screen (AID 1142); settings: 635 nm fluorescence, higher = more signal;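 note: fluorescence read at 667 nm with signal to noise per printed feature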
[2] = ATP-based viability of Huh7 replicon cells – cell-based, CellTiter-Glo luminescence, basal, 48 h, cytotoxicity control for HCV replication inhibitor project, primary screen (AID 1143); settings: higher = more signal, called active from +8 up or from −8 down;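 note: Huh7 hepatoma cells carrying a hepatitis C replication reporter with no stimulus; test concentration not given here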
[3] = Pseudomonas biofilm growth suppression – PAO1 strain, BacTiter-Glo luminescence, LB-PBS, primary screen (AID 1144); settings: P. aeruginosa PAO1 biofilm, 12 h, higher = more signal
[4] = basal CRE-LacZ reporter activity in PC12 – cell-based, unstimulated, primary screen (AID 1145); settings: no forskolin, luminescence, 4.5 h, higher = more signal, called active from +8 up or from −8 down
[5] = forskolin-driven CRE-LacZ activity in PC12 – cell-based, CRE-LacZ reporter, forskolin-stimulated, primary screen (AID 1146); settings: luminescence, 4.5 h, higher = more signal, called active from +8 up or from −8 down;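 note: PC12 cells with 6xCRE LacZ reporter stimulated by forskolin 10 µM; beta-galactosidase reporter signal reflecting CREB driven transcription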
[6] = target: Streptavidin (Streptomyces avidinii) (UniProt P22629); experiment: compounds binding control protein streptavidin – biophysical, small-molecule microarray, 635/667 nm fluorescence, artefact control for SMM compound annotation, primary screen (AID 1147); settings: higher = more signal;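 note: signal reflects streptavidin binding to arrayed compounds as a control protein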
Chain of Streptavidin (Streptomyces avidinii) (P22629 whole entry, looked up): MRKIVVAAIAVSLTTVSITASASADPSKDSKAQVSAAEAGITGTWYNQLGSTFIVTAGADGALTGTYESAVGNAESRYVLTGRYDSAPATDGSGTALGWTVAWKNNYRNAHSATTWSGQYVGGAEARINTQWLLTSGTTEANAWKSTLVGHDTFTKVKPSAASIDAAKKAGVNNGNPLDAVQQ

[7] = probe aInhba binding on compound microarray – biochemical, small-molecule microarray, 635/667 nm fluorescence, primary screen (AID 1148); settings: higher = more signal;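 note: score merges 667nm spot fluorescence with signal-to-noise for antibody binding to printed compounds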
[8] = target: Torsin-1A (Homo sapiens) (UniProt O14656); experiment: TOR1A wild-type binding on microarray – cell lysate, small-molecule microarray, lysate, 635/667 nm, primary screen (AID 1149); settings: COS7 hTOR1A-WT lysate, 635 nm fluorescence, higher = more signal
Chain of Torsin-1A (Homo sapiens) (O14656 whole entry, looked up): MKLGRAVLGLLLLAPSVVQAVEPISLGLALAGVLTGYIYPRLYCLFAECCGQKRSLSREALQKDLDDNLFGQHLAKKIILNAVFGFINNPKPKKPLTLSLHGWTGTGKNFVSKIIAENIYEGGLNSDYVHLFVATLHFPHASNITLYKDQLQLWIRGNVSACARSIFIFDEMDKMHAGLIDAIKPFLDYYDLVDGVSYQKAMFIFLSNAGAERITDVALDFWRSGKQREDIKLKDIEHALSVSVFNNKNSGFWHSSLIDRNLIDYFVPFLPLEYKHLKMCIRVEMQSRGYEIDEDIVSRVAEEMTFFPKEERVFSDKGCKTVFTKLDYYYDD

[9] = target: Torsin-1A (Homo sapiens) (UniProt O14656); experiment: torsin A mutant lysate binding on microarrays – cell lysate, small-molecule microarray, COS7 lysate, 635/667 nm fluorescence, primary screen (AID 1150); settings: COS7 hTOR1A mutant lysate, 635 nm fluorescence, higher = more signal;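 note: score pools 667 nm emission and signal to noise measuring lysate protein binding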
[10] = test system: Sonic hedgehog protein (Shh); experiment: Sonic hedgehog microarray binding compounds – biochemical, small-molecule microarray, 635/667 nm fluorescence, primary screen (AID 1151); settings: 635 nm fluorescence, higher = more signal;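 note: Shh protein binding to compounds spotted on small-molecule microarray slides; score combines spot fluorescence intensity with signal-to-noise across triplicate slides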

| Structure (SMILES) | composite z-score [1] | z-score [2] | z-score [3] | z-score [4] | z-score [5] | composite z-score [6] | composite z-score [7] | composite z-score [8] | composite z-score [9] | composite z-score [10] |
| --- | --- | --- | --- | --- | --- | --- | --- | --- | --- | --- |
| COCCCNC(=O)[C@@]1(c2ccc([N+](=O)[O-])cc2)CC(=O)N(C(C)C)[C@@H]1c1ccc(CO)cc1 | 0.0039 | 0.433 (inactive) | 0.797 (inactive) | 0.495 (inactive) | 0.0212 (inactive) | -0.934 | 0.315 | 0.722 | 1.05 | 0.0776 |
| CC=CC(O)C1C=CC2C(=O)NC(=O)C2N1Nc1ccccn1 (stereo not given) | -0.11 | 1.11 (inactive) | -0.587 (inactive) | -0.329 (inactive) | 0.701 (inactive) | 0.149 | -0.0645 | 0.599 | -0.164 | 0.77 |
| CCCCCCCCCCC(O)C1C=CC2C(=O)N(c3ccccc3)C(=O)C2N1Nc1ccccc1F (stereo not given) | -0.13 | 0.325 (inactive) | -0.425 (inactive) | -1.09 (inactive) | 0.476 (inactive) | 0.282 | 0.0074 | -0.35 | -0.524 | -0.992 |
| COc1ccc(C#Cc2ccc3c(c2)[C@]2(C(=O)N3)[C@H](C(=O)Nc3nc4ccccc4s3)[C@H]3C(=O)O[C@H](c4ccccc4)[C@H](c4ccccc4)N3[C@@H]2c2ccccc2OCCO)cc1 | 0.189 | -4.68 (inactive) | -0.939 (inactive) | -0.788 (inactive) | -0.369 (inactive) | 0.689 | 0.0569 | 0.076 | 0.0705 | 0.912 |
| C=CCOC(=O)[C@H]1[C@@H]2C(=O)O[C@@H](c3ccccc3)[C@@H](c3ccccc3)N2[C@@H](c2ccc(OCCOC(=O)[C@H]3C[C@H]4C(=O)N[C@@H](CCCCNC(C)=O)C(=O)N4[C@H]3c3cccc(OCCO)c3)cc2)[C@]12C(=O)Nc1ccc(I)cc12 | 1.28 | -2.16 (inactive) | 0.437 (inactive) | 0.557 (inactive) | 0.133 (inactive) | 0.0123 | -0.431 | 0.96 | 0.763 | 2.46 |
| CCOC(=O)C[C@H]1[C@H](OC(=O)c2ccccc2-c2ccccc2)[C@@H](NC(=O)c2ccccc2)c2cc(OCCCO)ccc2N1C(=O)c1ccccc1 | 0.309 | -0.208 (inactive) | 0.867 (inactive) | 2.38 (inactive) | 0.908 (inactive) | 0.19 | -0.157 | 0.0802 | 0.261 | 0.259 |
| COC(=O)[C@@]1(Cc2ccccc2)[C@H]2c3cc(C(=O)N(C)C)n(CCn4cc([N+](=O)[O-])nc4C)c3C[C@H]2CN1C(=O)c1ccccc1 | 0.192 | -0.65 (inactive) | 0.331 (inactive) | -0.379 (inactive) | 1.45 (inactive) | 0.287 | -0.147 | 0.614 | 0.464 | 0.383 |
| CCCCC(=C=CC[C@H](O)c1ccc(OCCO)cc1)C[C@H](O)COCc1ccccc1 | -0.0866 | -0.92 (inactive) | 0.403 (inactive) | 10.3 (active) | 0.434 (inactive) | -0.499 | -0.145 | -0.327 | 0.388 | 0.571 |
| C=C(CCCC)C(=O)CC[C@@H](OC(=O)c1cccnc1)c1ccc(OCCO)cc1 | 1.08 | -2.32 (inactive) | 0.383 (inactive) | 11.5 (active) | 1.62 (inactive) | -0.444 | 0.0857 | 1.12 | 0.507 | 2.35 |
| [N-]=[N+]=NCc1ccccc1[C@@H]1OC(c2ccc(OCCCO)cc2)=N[C@]1(Cc1ccccc1)C(=O)NCCN1CCOCC1 | 0.629 | -2.31 (inactive) | 0.0636 (inactive) | 2.76 (inactive) | -0.808 (inactive) | 0.686 | 0.386 | 0.0739 | 0.818 | 0.0392 |
| C=CCC(OC(C)=O)[C@@H]1[C@@H](N(Cc2cccc3ccccc23)C(=O)c2cccc3ccccc23)c2cc(OCCCO)ccc2N1C(=O)c1ccc2ccccc2c1 (stereo not given in full) | -0.23 | -2.35 (inactive) | 0.311 (inactive) | -1.1 (inactive) | 1.03 (inactive) | -0.0629 | -0.0288 | 0.0265 | -0.252 | 0.49 |
| CC(C)C[C@@H]1NC(=O)[C@@]23C(=O)N[C@@H](Cc4ccccc4)C2[C@H](C)[C@@]2(C)O[C@H]2C3/C=C/C/C=C\CNC(=O)[C@@H](C)NC1=O (stereo not given in full) | -0.336 | -0.611 (inactive) | -0.944 (inactive) | 0.662 (inactive) | -0.268 (inactive) | -0.823 | -0.348 | 0.056 | -0.196 | 1.29 |
| COc1cc2c(cc1OC)CN(C(=O)[C@@H]1[C@H]3C(=O)O[C@H](c4ccccc4)[C@H](c4ccccc4)N3[C@H](c3ccc(O)cc3)[C@@]13C(=O)Nc1ccc(C#CCCO)cc13)CC2 | 0.527 | 0.082 (inactive) | -0.403 (inactive) | -0.878 (inactive) | -0.231 (inactive) | 0.819 | -0.0493 | -0.0185 | 0.45 | 0.655 |
| CN(C)CCCNC(=O)[C@@H]1c2ccccc2C(=O)N(C2CCCCC2)[C@H]1c1ccc(CO)cc1 | 0.76 | -0.395 (inactive) | -0.312 (inactive) | 1.24 (inactive) | -0.291 (inactive) | 0.139 | 0.271 | 0.567 | 1.03 | 1.81 |
| CCCCC(=O)N(CCN1CCOCC1)[C@@H]1CC(C(=O)NCCO)=C[C@H](Oc2c(I)cc(CO)cc2OC)[C@H]1O | -0.0408 | 0.0643 (inactive) | -0.141 (inactive) | 1.4 (inactive) | -1.19 (inactive) | -0.0538 | -0.253 | 0.314 | -0.0203 | 0.655 |
| COc1ccc(C#Cc2ccc3c(c2)[C@]2(C(=O)N3)[C@H](c3ccc(OCCO)cc3)N3[C@H](c4ccccc4)[C@H](c4ccccc4)OC(=O)[C@H]3[C@@H]2C(=O)N2CCc3cc(OC)c(OC)cc3C2)cc1 | 1.04 | -0.632 (inactive) | -0.221 (inactive) | 0.478 (inactive) | 0.198 (inactive) | 1.83 | -0.308 | 0.394 | 0.722 | 2.15 |
| COCC1C2CC[C@H]3C(OCc4ccc(OC)cc4)OC[C@]4(C)[C@H]3C2=C(CN4C(=O)OC(C)(C)C)[C@H](C)C1COC (stereo not given in full) | 0.261 | -2.88 (inactive) | 0.413 (inactive) | -0.185 (inactive) | -0.0287 (inactive) | 2.08 | -0.321 | 0.187 | 0.255 | 0.298 |
| C=C(/C(=C/C[C@H](OC(=O)c1ccncc1)c1ccccc1OCCO)c1cnc2ccccc2c1)C(C)C | 0.733 | -0.0956 (inactive) | -0.91 (inactive) | 2.52 (inactive) | 1.5 (inactive) | 1.81 | 0.0471 | 1.06 | 1.07 | 2.01 |
| CO[C@H]1O[C@H](CO)[C@@H](OC(=O)CCc2ccccc2)[C@H](OC(=O)c2cc3ccccc3[nH]2)[C@H]1OC(=O)c1cc2ccccc2[nH]1 | 0.156 | -5.71 (inactive) | -1.99 (inactive) | -1.28 (inactive) | -1.2 (inactive) | -0.0944 | 0.0391 | 0.71 | 0.913 | 0.832 |
| COC(=O)[C@@]1(Cc2ccc(OC)cc2)[C@H]2c3cc(C(=O)N4CCCC4)n(Cc4cc(C)n(C)n4)c3C[C@H]2CN1C(=O)c1ccccc1 | 0.973 | -0.434 (inactive) | 0.463 (inactive) | -0.375 (inactive) | 0.543 (inactive) | 1.92 | 0.605 | 0.544 | 0.24 | -0.319 |
| COC(=O)[C@@]1(Cc2ccc(F)cc2)[C@H]2c3cc(C(=O)N4CCCC4)n(C)c3C[C@H]2CN1C(=O)c1ccccc1 | 0.926 | -1.4 (inactive) | -0.666 (inactive) | 0.58 (inactive) | 0.736 (inactive) | 1.18 | 0.757 | 0.492 | 1.34 | -0.928 |
| CC(C)CCC[C@@H](C)[C@H]1CC[C@@]2(C)C3=C(CC[C@]12C)[C@@]1(C)CC[C@H](OC(=O)c2ccccc2)C(C)(C)C1CC3 (stereo not given in full) | 0.0964 | -1.16 (inactive) | -1.65 (inactive) | 0.581 (inactive) | -0.653 (inactive) | 0.18 | -0.178 | 0.316 | 0.171 | 0.364 |
| O=C1C[C@@](C(=O)NCC(F)(F)F)(c2ccc([N+](=O)[O-])cc2)[C@@H](c2ccc(CO)cc2)N1CC12CC3CC(CC(C3)C1)C2 | 0.988 | -5.79 (inactive) | -0.542 (inactive) | 0.324 (inactive) | -1.01 (inactive) | 0.261 | 0.216 | 0.406 | 0.397 | 1.34 |
| [N-]=[N+]=Nc1ccccc1[C@@H]1OC(c2ccc(OCCCO)cc2)=N[C@]1(Cc1ccccc1)C(=O)NCc1ccccc1 | 0.792 | -3.97 (inactive) | -0.065 (inactive) | 0.143 (inactive) | -0.757 (inactive) | 1.45 | 0.38 | 0.662 | 1.09 | 0.263 |
| COc1ccc([Si](C)(C)[C@H]2[C@H](CC(=O)N3CCC[C@H]3CO)O[C@@]3(C(=O)N(Cc4ccc(N5CCC5=O)cc4)c4ccccc43)[C@@H]2C)cc1 | 0.699 | -5.51 (inactive) | 0.0292 (inactive) | 0.18 (inactive) | -0.404 (inactive) | 0.39 | -0.0523 | 1.1 | 0.43 | 1.77 |
| [N-]=[N+]=NCc1ccccc1[C@H]1OC(c2ccc(OCCCO)cc2)=N[C@@]1(Cc1ccccc1)C(=O)NCCN1CCOCC1 | 0.526 | -3.01 (inactive) | -0.206 (inactive) | 1.53 (inactive) | -0.355 (inactive) | 1.13 | 0.555 | 1.03 | 0.604 | 0.502 |
| [N-]=[N+]=Nc1ccccc1C[C@]1(C(=O)O)N=C(c2ccc(OCCCO)cc2)O[C@H]1c1ccccc1N=[N+]=[N-] | 0.0284 | -1.26 (inactive) | 0.0243 (inactive) | 0.274 (inactive) | -1.65 (inactive) | 1.58 | 0.362 | 0.327 | 0.241 | -0.0242 |
| CN(C)C(=O)[C@@]1(Cc2ccccc2N=[N+]=[N-])N=C(c2ccc(OCCCO)cc2)O[C@H]1c1ccccc1 | 0.797 | -4.41 (inactive) | -1.63 (inactive) | 0.872 (inactive) | 0.361 (inactive) | 1.84 | 0.841 | 0.106 | 0.401 | -0.361 |
